We go through twelve sequences from publication PMC5700166.

Where a chain is given by its changes, count along the chain named.

What all share (assay): protein-binding microarray (PBM); PBM: ~300 nM protein, 6 mM HEPES pH 7.8, 80 mM KCl, 0.5 mM EDTA, 0.5 mM EGTA, 6% glycerol, 35 ng/ul poly-dIdC, 1% milk, 1 h, room temperature; Ap Aiptasia and Nv Nematostella (sea anemones) / Co Capsaspora / Aq Amphimedon (sponge) / Dm Drosophila / Hu human; RHD is the Rel homology domain; high values mean tight binding
Common to all, as to conditions: dsDNA, one strand shown

Experiment [1] addresses T1, GST-Ap-NF-kB RHD (Exaiptasia pallida (Aiptasia), UniProt A0A913YAJ5 2-422).
T1 sequence: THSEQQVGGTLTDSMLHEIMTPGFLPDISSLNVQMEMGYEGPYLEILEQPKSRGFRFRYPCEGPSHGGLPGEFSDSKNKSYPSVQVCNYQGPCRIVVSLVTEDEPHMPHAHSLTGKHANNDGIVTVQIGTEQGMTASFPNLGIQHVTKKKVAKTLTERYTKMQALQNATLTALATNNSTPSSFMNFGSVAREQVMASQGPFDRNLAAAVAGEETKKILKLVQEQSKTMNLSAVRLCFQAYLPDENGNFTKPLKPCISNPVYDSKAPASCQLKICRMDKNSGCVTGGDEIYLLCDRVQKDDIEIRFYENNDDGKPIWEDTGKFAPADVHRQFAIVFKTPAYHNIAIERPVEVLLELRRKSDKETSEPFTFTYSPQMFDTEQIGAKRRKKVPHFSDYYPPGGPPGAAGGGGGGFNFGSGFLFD

The target of experiment [2] is T2, GST-Nv-NF-kB (Cys allele) (Nematostella vectensis, UniProt E5G601 2-411).
T2 sequence: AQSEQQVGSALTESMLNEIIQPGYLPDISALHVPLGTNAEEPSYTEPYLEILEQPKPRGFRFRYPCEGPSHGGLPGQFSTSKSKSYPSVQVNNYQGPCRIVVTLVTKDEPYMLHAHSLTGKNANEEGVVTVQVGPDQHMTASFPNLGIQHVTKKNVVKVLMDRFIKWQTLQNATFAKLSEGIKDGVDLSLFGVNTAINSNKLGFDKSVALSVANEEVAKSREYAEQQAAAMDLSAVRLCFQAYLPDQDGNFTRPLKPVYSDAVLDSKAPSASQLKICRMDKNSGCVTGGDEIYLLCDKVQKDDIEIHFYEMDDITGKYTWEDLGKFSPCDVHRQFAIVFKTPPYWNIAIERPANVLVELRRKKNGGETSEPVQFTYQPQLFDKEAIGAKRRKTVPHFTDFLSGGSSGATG

Experiment [3] addresses T3, GST-Nv-NF-kB (Ser allele) (Nematostella vectensis, UniProt A7UNT2 2-411).
T3 sequence: T2 sequence with Q21R, C66S, S207N, E215Q, V217A, E225K, A268E, D399E

Experiment [4] has as its target T4, GST-Co-NF-kB (Capsaspora owczarzaki, UniProt F1ARL5 200-546).
T4 sequence: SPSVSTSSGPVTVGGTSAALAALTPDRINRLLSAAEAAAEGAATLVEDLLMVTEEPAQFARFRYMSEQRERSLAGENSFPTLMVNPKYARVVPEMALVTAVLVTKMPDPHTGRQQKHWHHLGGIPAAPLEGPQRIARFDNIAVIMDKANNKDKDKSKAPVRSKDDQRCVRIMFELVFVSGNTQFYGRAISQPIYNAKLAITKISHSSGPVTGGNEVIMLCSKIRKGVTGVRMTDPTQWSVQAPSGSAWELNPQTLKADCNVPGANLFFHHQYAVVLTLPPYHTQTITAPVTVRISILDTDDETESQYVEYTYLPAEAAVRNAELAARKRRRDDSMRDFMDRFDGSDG

In experiment [5] the target is T5, GST-Dm-Relish (Drosophila melanogaster, UniProt Q94527 99-473).
T5 sequence: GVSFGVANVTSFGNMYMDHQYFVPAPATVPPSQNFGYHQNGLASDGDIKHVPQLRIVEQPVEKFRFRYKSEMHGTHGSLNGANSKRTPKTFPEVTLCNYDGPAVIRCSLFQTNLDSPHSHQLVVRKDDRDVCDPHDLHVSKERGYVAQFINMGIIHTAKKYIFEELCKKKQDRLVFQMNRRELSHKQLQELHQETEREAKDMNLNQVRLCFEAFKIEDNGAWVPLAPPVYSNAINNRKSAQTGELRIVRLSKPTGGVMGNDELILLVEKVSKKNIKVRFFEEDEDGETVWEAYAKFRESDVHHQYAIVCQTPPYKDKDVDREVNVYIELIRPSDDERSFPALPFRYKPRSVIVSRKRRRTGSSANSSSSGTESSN

For experiment [6], the target named is T6, GST-Aq-NF-kB (Amphimedon queenslandica, UniProt A9Y5G7 2-389).
T6 sequence: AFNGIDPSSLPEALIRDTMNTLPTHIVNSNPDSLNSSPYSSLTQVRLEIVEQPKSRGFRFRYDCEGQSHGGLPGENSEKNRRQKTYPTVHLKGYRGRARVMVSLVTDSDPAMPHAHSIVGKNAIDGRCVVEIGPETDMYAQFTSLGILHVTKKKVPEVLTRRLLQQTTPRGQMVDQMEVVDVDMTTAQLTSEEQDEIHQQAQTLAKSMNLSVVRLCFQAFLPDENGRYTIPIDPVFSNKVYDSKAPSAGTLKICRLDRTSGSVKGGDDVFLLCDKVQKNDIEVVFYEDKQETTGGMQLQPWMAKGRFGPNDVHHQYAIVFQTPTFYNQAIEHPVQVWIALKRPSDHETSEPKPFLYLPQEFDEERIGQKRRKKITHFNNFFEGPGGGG

Experiment [7] concerns the target GST-Hu-p50 (Homo sapiens, UniProt P19838 7-356).

Chain of GST-Hu-p50 (P19838 7-356): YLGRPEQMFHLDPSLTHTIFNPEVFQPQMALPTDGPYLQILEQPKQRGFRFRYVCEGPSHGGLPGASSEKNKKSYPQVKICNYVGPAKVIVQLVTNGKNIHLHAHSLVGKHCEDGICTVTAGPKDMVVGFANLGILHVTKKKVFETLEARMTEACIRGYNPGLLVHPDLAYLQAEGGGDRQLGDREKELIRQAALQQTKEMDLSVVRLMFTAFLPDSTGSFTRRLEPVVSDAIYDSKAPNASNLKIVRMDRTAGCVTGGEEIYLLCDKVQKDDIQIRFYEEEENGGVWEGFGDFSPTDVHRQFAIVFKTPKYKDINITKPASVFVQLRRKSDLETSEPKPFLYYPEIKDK

Consider “CCGATTAACATCAGGGAATTACCTGATGTTAATCGGGTCTTGATTCGCTTGACGCTGCTG”, for which the binding signal in experiment [1] was found to be 8.44 z-score; in experiment [2], 9.55 z-score; in experiment [3], 9.14 z-score; in experiment [4] it was 5.01 z-score; in experiment [5], 8.83 z-score; in experiment [6], 9.49 z-score. In experiment [7], this sequence yielded a binding signal of 5.8 z-score.

For the sequence “CCGATTAACATCAGGGGAAAGAATGATGTTAATCGGGTCTTGATTCGCTTGACGCTGCTG”, the binding signal in experiment [1] amounted to 4.95 z-score; in experiment [2], 6.07 z-score; in experiment [3], 8.18 z-score; in experiment [4] it was 8.25 z-score; in experiment [5], 3.01 z-score; in experiment [6], 4.87 z-score. The same sequence gave a binding signal in experiment [7] of 5.05 z-score.

With “CCGATTAACATCAGGGAAAAGTATGATGTTAATCGGGTCTTGATTCGCTTGACGCTGCTG”, the binding signal in experiment [1] is 3.35 z-score; in experiment [2], 4.5 z-score; in experiment [3], 6.25 z-score; in experiment [4] it was 4.73 z-score; in experiment [5] it was 1.56 z-score; in experiment [6], 3.86 z-score. In addition, the binding signal in experiment [7] was 2.97 z-score.

Regarding “CCGATTAACATCAAAACCCCCCATGATGTTAATCGGGTCTTGATTCGCTTGACGCTGCTG”, the binding signal in experiment [1] stood at 8.56 z-score; in experiment [2], 6.62 z-score; in experiment [3], 6.57 z-score; in experiment [4] it was 4.66 z-score; in experiment [5] it was 9.53 z-score; in experiment [6], 7.39 z-score. Besides, the binding signal in experiment [7] was found to be 6.77 z-score.

“CCGATTAACATCACAAAAACCCCTGATGTTAATCGGGTCTTGATTCGCTTGACGCTGCTG”: the binding signal in experiment [1] came to 7.23 z-score; in experiment [2], 7.23 z-score; in experiment [3], 6.81 z-score; in experiment [4] it was 2.92 z-score; in experiment [5], 8.1 z-score; in experiment [6], 6.48 z-score. The same sequence gave a binding signal in experiment [7] of 6.99 z-score.

With “CCGATTAACATCACATCTCCCCCTGATGTTAATCGGGTCTTGATTCGCTTGACGCTGCTG”, the binding signal stood at 6.34 z-score in experiment [1]; 4.75 z-score in experiment [2]; 5.94 z-score in experiment [3]; 7.54 z-score in experiment [4]; 2.35 z-score in experiment [5]; 4.36 z-score in experiment [6]. In experiment [7], the binding signal is 5.73 z-score.

“CCGATTAACATCACACTTTTCCCTGATGTTAATCGGGTCTTGATTCGCTTGACGCTGCTG”: the binding signal in experiment [1] was determined as 3.17 z-score; in experiment [2] it was 4.45 z-score; in experiment [3], 6.11 z-score; in experiment [4], 4.46 z-score; in experiment [5], 1.59 z-score; in experiment [6] it was 3.57 z-score. For the same sequence, in experiment [7], the binding signal came out at 2.84 z-score.

With “CCGATTAACATCAAGTAACCCCCTGATGTTAATCGGGTCTTGATTCGCTTGACGCTGCTG”, the binding signal turned out to be 6.04 z-score in experiment [1]; 4.44 z-score in experiment [2]; 4.98 z-score in experiment [3]; 3.76 z-score in experiment [4]; 6.97 z-score in experiment [5]; 5.32 z-score in experiment [6]. This sequence displayed a binding signal in experiment [7] of 5.24 z-score.

Regarding “CCGATTAACATCAGAAGATCCCCTGATGTTAATCGGGTCTTGATTCGCTTGACGCTGCTG”, the binding signal in experiment [1] was determined as 7.16 z-score; in experiment [2], 6.92 z-score; in experiment [3], 6.96 z-score; in experiment [4], 2.91 z-score; in experiment [5] it was 7.44 z-score; in experiment [6] it was 6.44 z-score. In addition, the binding signal in experiment [7] worked out at 5.61 z-score.

For the sequence “CCGATTAACATCAGGGAATCTTATGATGTTAATCGGGTCTTGATTCGCTTGACGCTGCTG”, the binding signal was found to be 3.7 z-score in experiment [1]; 4.66 z-score in experiment [2]; 4.86 z-score in experiment [3]; 3.74 z-score in experiment [4]; 2.95 z-score in experiment [5]; 5.5 z-score in experiment [6]. For the same sequence, the binding signal in experiment [7] amounted to 4.29 z-score.

Consider “CCGATTAACATCAGGGGAGTTTATGATGTTAATCGGGTCTTGATTCGCTTGACGCTGCTG”, for which the binding signal in experiment [1] was 8.25 z-score; in experiment [2], 6.72 z-score; in experiment [3], 7.68 z-score; in experiment [4], 4.75 z-score; in experiment [5], 6.12 z-score; in experiment [6], 6.08 z-score. In experiment [7], the binding signal worked out at 5.95 z-score.

Turning to “CCGATTAACATCAAATACCCCCTTGATGTTAATCGGGTCTTGATTCGCTTGACGCTGCTG”, the binding signal in experiment [1] is 8.01 z-score; in experiment [2], 6.1 z-score; in experiment [3], 6.79 z-score; in experiment [4], 4.41 z-score; in experiment [5], 6.19 z-score; in experiment [6] it was 6.04 z-score. Further, the binding signal in experiment [7] is 5.85 z-score.
